# Experimental data: PubChem BioAssay (Tox21)
# Several values for one entry are separate records, joined by “and”; a condition that tells them apart may be missing. Equal values may be shown once. Results filed as inconclusive are left out. A call without a number means that no potency is given here. The source holds several records for some structures; these can differ, active in one and inactive in another. Activity calls are given as the source filed them. Unless noted, calls follow the shape of the dose curve; as a rule, active = well fitted curve in the direction sought with a large enough effect in the repeat runs; inconclusive = weak or mixed curves; inactive = no such curve, though single readings can be large; an effect the other way counts as inactive or inconclusive.
# Key:
# [1] = qHTS assay to identify small molecule agonists of the estrogen receptor alpha (ER-alpha) signaling pathway in the presence of an antagonist - cell viability counter screen (AID 1259386);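 also: series mostly up to about 92 µM; cells exposed to compounds for 22 h at 37 °C before the viability read; nearly all actives have a fitted effect of over 30% in size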
# Method in brief: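 Read-out: CellTiter-Fluor fluorescence after 1hr reagent incubation, measured in the same wells as the luciferase readout. VM7Luc4E2 cells were exposed to 15 compound concentrations with 10.0nM ICI-182,780 for 22hr at 37C.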
# [2] = biological target: Progesterone receptor (Homo sapiens) (UniProt P06401); assay: qHTS assay to identify small molecule agonists of the progesterone receptor (PR) signaling pathway (AID 1346784; calls by dose curve; also: nearly all actives have a fitted effect of over 30% in size)
# Sequence of Progesterone receptor (Homo sapiens) (P06401 whole entry, looked up): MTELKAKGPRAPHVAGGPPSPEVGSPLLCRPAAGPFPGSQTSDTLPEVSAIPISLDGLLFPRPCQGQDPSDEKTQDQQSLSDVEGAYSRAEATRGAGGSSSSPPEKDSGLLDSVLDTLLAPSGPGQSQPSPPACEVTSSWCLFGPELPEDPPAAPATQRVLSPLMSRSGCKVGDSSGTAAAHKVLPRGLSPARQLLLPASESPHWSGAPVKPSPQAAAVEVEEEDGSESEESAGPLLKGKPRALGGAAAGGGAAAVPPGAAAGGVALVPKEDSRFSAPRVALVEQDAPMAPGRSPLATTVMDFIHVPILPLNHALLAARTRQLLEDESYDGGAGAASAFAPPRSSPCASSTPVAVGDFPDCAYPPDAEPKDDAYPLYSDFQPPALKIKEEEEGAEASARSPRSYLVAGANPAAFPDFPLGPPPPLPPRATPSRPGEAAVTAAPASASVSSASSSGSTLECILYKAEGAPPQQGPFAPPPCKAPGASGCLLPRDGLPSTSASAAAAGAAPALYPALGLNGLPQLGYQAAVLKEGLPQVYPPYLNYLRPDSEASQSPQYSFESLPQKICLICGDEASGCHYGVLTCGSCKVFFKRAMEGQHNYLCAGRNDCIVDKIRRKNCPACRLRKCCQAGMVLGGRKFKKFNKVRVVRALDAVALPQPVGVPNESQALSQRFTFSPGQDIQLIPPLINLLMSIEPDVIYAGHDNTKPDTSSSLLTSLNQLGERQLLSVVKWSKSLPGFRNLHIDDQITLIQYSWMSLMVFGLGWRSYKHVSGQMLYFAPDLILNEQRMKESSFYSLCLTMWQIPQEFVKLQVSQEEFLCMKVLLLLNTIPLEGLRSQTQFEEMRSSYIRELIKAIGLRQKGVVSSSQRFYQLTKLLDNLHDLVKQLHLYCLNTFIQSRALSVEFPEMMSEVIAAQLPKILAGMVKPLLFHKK
# Method in brief: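 HEK 293T PR-UAS-bla reporter cells, 2% charcoal-stripped FBS; 6 hr settle at 37C/5% CO2, compound (DMSO) 16 hr, LiveBLAzer B/G FRET substrate 2 hr RT, fluorescence intensity read.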
# [3] = biological target: Progesterone receptor (Homo sapiens) (UniProt P06401); assay: qHTS assay to identify small molecule antagonists of the progesterone receptor (PR) signaling pathway (AID 1346795; active = well fitted inhibition curve with a large enough effect in the signal ratio in the repeat runs, not every such curve was filed as active; the % refers to the signal ratio; also: potency is read from the fitted curve at half-maximal effect)
# Method in brief: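 Beta-lactamase reporter, HEK293T PR-UAS-bla line; 2% charcoal-stripped FBS; 6 hr pre-incubation, 37C/5% CO2. Compound + R5020 1 nM final, 16 hr. LiveBLAzer B/G FRET substrate, 2 hr RT; fluorescence intensity read.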
# [4] = qHTS assay to identify small molecule agonists of the progesterone receptor (PR) signaling pathway - cell viability counter screen (AID 1346799; calls by dose curve; also: nearly all actives have a fitted effect of over 45% in size; also: potency is read from the fitted curve at half-maximal effect)
# Method in brief: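 HEK293T PR-UAS-bla, 3,000 cells/well, 2% charcoal-stripped FBS; 6 h settle, compound 16 h at 37C/5% CO2; LiveBLAzer 2 h RT, then CellTiter-Glo 30 min RT, luminescence read.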
# [5] = qHTS assay to identify small molecule agonists of the TGF-beta/Smad signaling pathway (AID 1346859; active = well fitted activation curve with a large enough effect in the signal ratio in the repeat runs, not every such curve was filed as active; the % refers to the signal ratio; also: series mostly up to about 77 µM)
# Method in brief: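 Read-out: fluorescence at 460 and 530 nm (405 nm excitation) after a 2 hr room-temperature incubation with beta-lactamase FRET substrate. SBE-bla HEK 293T cells had been treated with test compounds for 5 hr at 37 C.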
# [6] = biological target: Thyrotropin-releasing hormone receptor (Homo sapiens) (UniProt P34981); assay: qHTS assay to identify small molecule antagonists of the thyrotropin-releasing hormone receptor (TRHR) signaling pathway (AID 1346877; active = well fitted inhibition curve with a large enough effect in the repeat runs, not every such curve was filed as active; also: potency is read from the fitted curve at half-maximal effect)
# Sequence of Thyrotropin-releasing hormone receptor (Homo sapiens) (P34981 whole entry, looked up): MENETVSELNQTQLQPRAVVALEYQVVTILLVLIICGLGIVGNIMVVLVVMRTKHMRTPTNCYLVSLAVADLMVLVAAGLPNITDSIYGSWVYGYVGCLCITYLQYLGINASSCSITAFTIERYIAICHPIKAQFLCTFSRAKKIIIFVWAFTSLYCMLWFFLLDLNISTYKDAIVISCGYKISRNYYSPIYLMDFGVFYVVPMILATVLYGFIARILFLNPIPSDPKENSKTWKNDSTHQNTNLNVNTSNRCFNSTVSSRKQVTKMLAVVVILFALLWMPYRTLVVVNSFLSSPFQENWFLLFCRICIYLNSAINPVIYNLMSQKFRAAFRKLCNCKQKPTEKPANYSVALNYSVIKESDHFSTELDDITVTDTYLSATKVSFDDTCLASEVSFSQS
# Method in brief: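 HEK293/TRHR cells, 18 h, 37 °C; Ca2+ dye 2 h; cpd 5 min RT; TRH 1 nM final; fluorescence read 3 min, 1 s intervals; 15 concs, triplicate.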
# [7] = biological target: Thyrotropin-releasing hormone receptor (Homo sapiens) (UniProt P34981); assay: qHTS assay to identify small molecule agonists of the thyrotropin-releasing hormone receptor (TRHR) signaling pathway (AID 1346891; calls by dose curve; also: potency is read from the fitted curve at half-maximal effect;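 as to activation: HEK293 cells expressing TRHR with calcium dye readout; series mostly up to about 58 µM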)
# Method in brief: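 HEK293/TRHR cells, 1500 per well, 18 h 37 °C; Ca dye 2 h 37 °C; pin-tool compound addition (agonist mode); kinetic fluorescence 3 min, 1 s reads; 15 concentrations, triplicate.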
# [8] = Human pregnane X receptor (PXR) small molecule agonists, qHTS cell viability counter screen (AID 1346977); also: nearly all actives have a fitted effect of over 50% in size; also: potency is read from the fitted curve at half-maximal effect
# Method in brief: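 Fluorescence read-out (CellTiter-Fluor) of viability in PXR-Luc HepG2 cells, multiplexed with the luciferase agonist read. Compounds in DMSO added after 5hr plating; 24hr total exposure at 37C, 5% CO2.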
# [9] = Caspase-3/7 induction in HepG2 cells by small molecules, qHTS assay (AID 1346978); also: nearly all actives have a fitted effect of over 15% in size
# Method in brief: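 Caspase-3/7 induction was measured by Caspase-Glo 3/7 luminescence (30 min, room temperature) after a 17 hr compound exposure of wild-type HepG2 cells seeded at 2,000 per well and pre-incubated 5 hr.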
# [10] = Caspase-3/7 induction in CHO-K1 cells by small molecules, qHTS cell viability counter screen (AID 1346979); also: nearly all actives have a fitted effect of over 35% in size; also: potency is read from the fitted curve at half-maximal effect
# Method in brief: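 CHO-K1 wt, 1,500 cells/well; 5hr pre-incubation 37C/5% CO2; compound pin transfer (DMSO); 16hr exposure; CellTiter-Fluor added, 1hr, fluorescence read.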
# [11] = Caspase-3/7 induction in HepG2 cells by small molecules, qHTS cell viability counter screen (AID 1346981); also: nearly all actives have a fitted effect of over 30% in size; also: potency is read from the fitted curve at half-maximal effect
# Method in brief: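 Fluorescence read-out of live-cell protease activity (CellTiter-Fluor) after 1 hr with reagent. This was measured in the same wells as the caspase-3/7 luminescence, on HepG2 cells exposed to DMSO-dissolved compounds for 16 hr at 37 C.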
# [12] = biological target: Nuclear receptor subfamily 1 group I member 2 (Homo sapiens) (UniProt O75469); assay: Human pregnane X receptor (PXR) small molecule agonists, qHTS assay (AID 1346982); also: nearly all actives have a fitted effect of over 35% in size; also: potency is read from the fitted curve at half-maximal effect
# Sequence of Nuclear receptor subfamily 1 group I member 2 (Homo sapiens) (O75469 whole entry, looked up): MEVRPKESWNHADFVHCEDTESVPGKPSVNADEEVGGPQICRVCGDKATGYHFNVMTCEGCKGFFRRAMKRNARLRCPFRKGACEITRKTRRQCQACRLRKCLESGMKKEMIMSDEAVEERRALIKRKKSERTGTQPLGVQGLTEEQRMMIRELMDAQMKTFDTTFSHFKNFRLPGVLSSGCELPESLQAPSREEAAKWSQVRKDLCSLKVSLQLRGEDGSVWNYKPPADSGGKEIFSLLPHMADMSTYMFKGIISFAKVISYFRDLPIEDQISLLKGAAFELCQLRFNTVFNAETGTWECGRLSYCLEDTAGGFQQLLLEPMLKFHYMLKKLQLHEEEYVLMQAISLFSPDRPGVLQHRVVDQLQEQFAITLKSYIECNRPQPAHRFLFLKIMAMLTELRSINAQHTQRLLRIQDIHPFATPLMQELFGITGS
# Method in brief: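 HepG2 PXR-Luc reporter line, 5% charcoal-stripped FBS; 5 hr pre-incubation, compound (DMSO) 24 hr at 37 C/5% CO2; ONE-Glo 30 min RT; luminescence read-out.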
# [13] = biological target: Nuclear receptor subfamily 1 group I member 2 (Rattus norvegicus) (UniProt Q9R1A7); assay: Rat pregnane X receptor (rPXR) activation by small molecules, qHTS assay (AID 1346983); conditions: rPXR luciferase reporter cells, One-Glo luminescence, 24 h; stronger effect = higher value; also: nearly all actives have a fitted effect of over 20% in size
# Sequence of Nuclear receptor subfamily 1 group I member 2 (Rattus norvegicus) (Q9R1A7 whole entry, looked up): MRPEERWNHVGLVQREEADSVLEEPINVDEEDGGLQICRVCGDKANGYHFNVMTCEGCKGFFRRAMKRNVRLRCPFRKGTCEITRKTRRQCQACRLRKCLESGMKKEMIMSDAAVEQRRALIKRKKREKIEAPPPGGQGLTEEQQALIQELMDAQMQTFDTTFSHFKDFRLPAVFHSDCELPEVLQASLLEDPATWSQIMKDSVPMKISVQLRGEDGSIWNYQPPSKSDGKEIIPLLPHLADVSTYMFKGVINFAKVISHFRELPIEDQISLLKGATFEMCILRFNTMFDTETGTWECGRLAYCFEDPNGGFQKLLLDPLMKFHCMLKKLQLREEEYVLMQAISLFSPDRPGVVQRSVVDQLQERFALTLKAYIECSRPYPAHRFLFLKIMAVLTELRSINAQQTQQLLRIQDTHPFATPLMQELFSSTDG
# Method in brief: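 Luminescent readout (One-Glo luciferase, 30 min room temperature) followed 24 hr compound treatment at 37 C of rPXR cells plated 2,000 per well and preincubated 5hr; qHTS format with compounds delivered in DMSO.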
# [14] = biological target: Nuclear receptor subfamily 1 group I member 2 (Homo sapiens) (UniProt O75469); assay: Human pregnane X receptor (PXR) activation by small molecules, qHTS assay (AID 1346985); also: nearly all actives have a fitted effect of over 40% in size
# Method in brief: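 DPX-2 cells (HepG2 co-transfected with a PXR response element and a CYP3A4-promoter luciferase construct) were seeded at 2,000 per well, rested 5 hr at 37C, then exposed to DMSO-dissolved compounds for 24 hr. Activation was read as luciferase luminescence.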
# [15] = biological target: Cytochrome P450 2D6 (Homo sapiens) (UniProt P10635); assay: Cytochrome P450 Family 2 Subfamily D Member 6 (CYP2D6) small molecule antagonists: luciferase reporter qHTS assay (AID 1671196); also: nearly all actives have a fitted effect of over 50% in size; also: potency is read from the fitted curve at half-maximal effect
# Sequence of Cytochrome P450 2D6 (Homo sapiens) (P10635 whole entry, looked up): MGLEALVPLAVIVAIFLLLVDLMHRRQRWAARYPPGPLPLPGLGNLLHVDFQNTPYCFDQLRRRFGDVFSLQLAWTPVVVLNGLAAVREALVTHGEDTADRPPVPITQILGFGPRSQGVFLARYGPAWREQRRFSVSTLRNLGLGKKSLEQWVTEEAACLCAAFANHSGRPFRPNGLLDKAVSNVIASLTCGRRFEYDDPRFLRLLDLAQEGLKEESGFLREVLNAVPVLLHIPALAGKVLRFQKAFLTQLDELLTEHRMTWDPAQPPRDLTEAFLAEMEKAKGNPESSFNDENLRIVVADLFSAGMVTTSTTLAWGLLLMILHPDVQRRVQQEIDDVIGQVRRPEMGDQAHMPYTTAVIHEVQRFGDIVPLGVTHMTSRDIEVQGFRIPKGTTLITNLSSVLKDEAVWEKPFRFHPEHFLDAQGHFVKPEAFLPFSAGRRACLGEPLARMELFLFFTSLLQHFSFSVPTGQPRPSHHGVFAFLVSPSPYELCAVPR
# Method in brief: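 Luminogenic proluciferin substrate, CYP2D6 enzyme; 10 min RT preincubation with compound, NADPH regeneration system added, 1 h RT. Stop/detection reagent, 20 min RT, luminescence read (RLU). Signal proportional to CYP activity.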
# [16] = biological target: Cytochrome P450 2C19 (Homo sapiens) (UniProt P33261); assay: Cytochrome P450 Family 2 Subfamily C Member 19 (CYP2C19) small molecule antagonists: luciferase reporter qHTS assay (AID 1671197); also: nearly all actives have a fitted effect of over 65% in size; also: potency is read from the fitted curve at half-maximal effect
# Sequence of Cytochrome P450 2C19 (Homo sapiens) (P33261 whole entry, looked up): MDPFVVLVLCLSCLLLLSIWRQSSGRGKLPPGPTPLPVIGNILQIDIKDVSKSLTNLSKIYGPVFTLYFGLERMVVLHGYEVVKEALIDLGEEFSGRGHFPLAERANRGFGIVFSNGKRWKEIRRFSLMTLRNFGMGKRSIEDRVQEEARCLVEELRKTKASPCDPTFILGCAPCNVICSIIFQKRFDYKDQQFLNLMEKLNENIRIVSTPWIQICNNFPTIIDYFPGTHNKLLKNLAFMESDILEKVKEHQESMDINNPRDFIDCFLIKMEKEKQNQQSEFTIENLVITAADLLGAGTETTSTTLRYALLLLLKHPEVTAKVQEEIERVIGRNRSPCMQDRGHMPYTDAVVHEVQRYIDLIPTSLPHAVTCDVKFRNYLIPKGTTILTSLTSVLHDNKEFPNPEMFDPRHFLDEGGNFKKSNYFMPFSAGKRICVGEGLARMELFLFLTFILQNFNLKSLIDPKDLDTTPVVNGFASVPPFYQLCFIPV
# Method in brief: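 Luminescent readout of CYP2C19 activity: luciferin product detected 20 min after adding detection reagent. Before that, compound and enzyme-substrate mix preincubated 10 min at room temperature; NADPH-regenerating system started a 1 h, 37C reaction. Ketoconazole as positive control.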
# [17] = qHTS assay to identify small molecule antagonists of the progesterone receptor (PR) signaling pathway - cell viability counter screen (AID 1346798); also: nearly all actives have a fitted effect of over 50% in size; also: potency is read from the fitted curve at half-maximal effect
# Method in brief: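 Luminescence readout (CellTiter-Glo, 30 min, RT) of viability in PR-UAS-bla HEK293T cells exposed to compound and R5020 agonist for 16 hr at 37C, 5% CO2; run in the same wells as the beta-lactamase reporter read.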
# [18] = qHTS assay to identify small molecule antagonists of the TGF-beta/Smad signaling pathway - cell viability counter screen (AID 1346824); also: nearly all actives have a fitted effect of over 50% in size
# Method in brief: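 Cytotoxicity counter-screen run in the same wells as the beta-lactamase Smad reporter read: CellTiter-Glo luminescence after 30 min at room temperature. HEK 293T SBE-bla cells had 5 hr compound exposure at 37 C with TGF-beta1 (0.25 ng/mL stock).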
# [19] = Caspase-3/7 induction in CHO-K1 cells by small molecules, qHTS assay (AID 1346980); also: nearly all actives have a fitted effect of over 15% in size
# Method in brief: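 Luminescent Caspase-Glo 3/7 read (30min, room temperature) quantified apoptosis induction. Cells were wild-type CHO-K1, treated with compound for 17hr at 37 C and 5% CO2.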
# [20] = qHTS assay to identify small molecule agonists of the TGF-beta/Smad signaling pathway - cell viability counter screen (AID 1346829); also: top concentration of the series differs between compounds; nearly all actives have a fitted effect of over 45% in size
# Method in brief: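 Cytotoxicity counter screen: CellTiter-Glo luminescence (30 min, room temperature) measured in the SBE-bla HEK 293T reporter wells after 5 hr compound treatment at 37 C and the 2 hr substrate step.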
SMILES,Potency [1],Potency [2],Potency [3],Potency [4],outcome [5],Potency [6],Potency [7],Potency [8],Potency [9],Potency [10],Potency [11],Potency [12],max activation [13],Potency [14],Potency [15],Potency [16],Potency [17],Potency [18],Potency [19],Potency [20]
O=S(=O)(O)c1ccc2nc(-c3ccccc3)[nH]c2c1,inactive,inactive,inactive,32.7 µM (active) and 8.41 µM (active),inactive,inactive,inactive,inactive,inactive,inactive,inactive,inactive,-3.42% (inactive),inactive,21.4 µM (active) and 13.8 µM (active),17 µM (active) and 9.77 µM (active),–,–,–,–
CCCCCC(=O)O[C@]1(C(C)=O)CC[C@H]2[C@@H]3CCC4=CC(=O)CC[C@]4(C)[C@H]3CC[C@@]21C,inactive,–,21.1 µM (active),–,–,inactive,inactive,43 µM (active),inactive,60.7 µM (active) and 33.5 µM (active),60.7 µM (active),9.62 µM (active) and 11.9 µM (active),–,–,6.28 µM (active) and inactive,17.7 µM (active) and 17.4 µM (active),43 µM (active) and 33.5 µM (active),inactive,inactive,–
CCCCCCC(O)CCCCCCCCCCC(=O)O (configuration not stated),inactive,inactive,–,48.7 µM (active) and 15.4 µM (active),–,inactive,inactive,inactive,inactive,inactive,inactive,inactive,–,–,inactive,inactive,–,inactive,inactive,inactive
CC(C)(C)NCC(O)c1cc(O)cc(O)c1 (configuration not stated),inactive,–,inactive,inactive,inactive,inactive,inactive,inactive,inactive,inactive,inactive,inactive,3.93% (inactive),inactive,38.9 µM (active),inactive,inactive,inactive,inactive,inactive
NC(=Nc1ccccc1)Nc1ccccc1,inactive,–,inactive,inactive,inactive,10.1 µM (active) and inactive,7.76 µM (active) and 15.1 µM (active),4.86 µM (active),inactive,inactive,20.5 µM (active),3.86 µM (active) and 11.9 µM (active),-2.33% (inactive),inactive,212 nM (active) and 617 nM (active),–,inactive,inactive,inactive,inactive
CC(=O)Nc1ccc(C(=O)CCl)cc1,inactive,–,inactive,inactive,inactive,inactive,inactive,inactive and 61.1 µM (active),inactive,54.8 µM (active) and 17.2 µM (active),inactive,21.8 µM (active) and 24.3 µM (active),–,–,–,–,inactive,inactive,inactive,inactive
